# Measured values from PubChem BioAssay (EPA / NIEHS).
# Activity calls are given as the source filed them. The calls were made as follows: active = hit-call score of the fitted dose curve at least 0.9, where 1 is the maximum; inactive = score below 0.9.
# Read-out: Monocyte Chemoattractant Protein-1 (MCP1), CCL2 (gene 6347)
# Assay: BSK_SAg_MCP1: BioMAP Diversity Plus: SAg Assay for Monocyte Chemoattractant Protein-1 (MCP1) Biomarker Activity (AID 2283090)
# Settings: primary human HUVEC with PBMC; actives raise or lower the signal
# Description: BSK_SAg is a cell-based, multiplexed-readout assay that uses umbilical vein endothelium and peripheral blood mononuclear cells, a human vascular primary cell co-culture, with measurements taken at 24 hours after chemical dosing in a 96-well plate.BSK_SAg_MCP1 is an assay component measured in the BSK_SAg assay. It measures MCP-1 antibody related to regulation of gene expression using ELISA technology.Data from the assay component BSK_SAg_MCP1 was analyzed into 1 assay endpoint. This assay endpoint, BSK_SAg_MCP1, was analyzed with bidirectional fitting relative to DMSO as the negative control and baseline of activity. Using a type of binding reporter, gain or loss-of-signal activity can be used to understand changes in the signaling as they relate to the gene CCL2. Furthermore, this assay endpoint can be referred to as a primary readout, because this assay has produced multiple assay endpoints where this one serves a signaling function. To generalize the intended target to other relatable targets, this assay endpoint is annotated to the cytokine intended target family, where the subfamily is chemotactic factor.
# The levels of cell surface (or secreted, indicated by the prefix "s") biomarker endpoints were measured by ELISA. Overt cytotoxicity to cells in confluent adherent cultures (all systems other than the BT system) was assessed by measuring total protein levels using sulforhodamine B (SRB) staining in parallel cultures at the time of biomarker measurements, indicated as SRB endpoints. For proliferation assays for adherent cell types, individual cell types are cultured at sub-confluence and relative cell numbers quantified by SRB staining at time points optimized for each system (48 h: 3C and CASM3C systems; 72 h: BT and HDF3CGF systems; 96 h: SAg system). SRB was performed by staining cells with 0.1% SRB after fixation with 10% TCA and reading wells at 560 nm.Viability and proliferation of PBMC (T cells) was quantified by Alamar Blue reduction for the SAg and BT systems. For PBMC viability (referred to as PBMC Cytotoxicity within the assay endpoint names), cells were plated (75,000/well in a 96-well plate) and then chemical samples added for 1 h before addition of activators, SEB and TSST-1 (20 ng/mL final concentration each). Cells were incubated for 90 h. Then, Alamar Blue (20 uL/well) (Invitrogen, Cat DAL1100) was added for 6 h, and the plates were read with a fluorescence microplate reader at 546/580 nm (excitation/emission). For PBMC proliferation, cells were plated and activated as above but incubated for only 16 h prior to addition of Alamar Blue. Plates were read after 6 h.
Structure (SMILES),outcome,AC50
Cc1ncc([C@@H](CCCCCCc2ccc3c(n2)NCCC3)CC(=O)O)cn1,inactive,
C[Si](C)(C)C(F)(F)C(F)(F)C(F)(F)F,inactive,
FC(F)(F)COC(OCC(F)(F)F)OCC(F)(F)F,inactive,
C[C@@H](Oc1ccc(CNC(=O)c2cccnc2Oc2ccc3c(c2)OCO3)c(F)c1)C(=O)O,inactive,
CCc1ccc(O)c(C(C)(C)C)c1,,20 µM (active)
CCCCCCCCCC,inactive,
O=C1CN(N=Cc2ccc([N+](=O)[O-])o2)C(=O)N1,inactive,
CCCCCCCC/C=C\CCCCCCCC(=O)OC[C@@H](O)[C@H]1OC[C@H](O)[C@H]1O,inactive,
CCCCCCCCCCCCCCCCOS(=O)(=O)O,inactive,
Cc1nc(-c2ccccn2)ncc1C(=O)Nn1cc(C)c2cc(F)ccc21,inactive,
CCCC(CCC)C(=O)O,inactive,
NC(=O)N1c2ccccc2C=Cc2ccccc21,inactive,
CCOc1ccc2[nH]cc(C(=O)NCc3ccccc3)c(=O)c2n1,inactive,
CCc1cccc(CC)c1N,inactive,
CC(C)C(=O)Nc1ccc([N+](=O)[O-])c(C(F)(F)F)c1,inactive,
NNC(=O)c1ccncc1,inactive,
CCCc1ccccc1,inactive,
Nc1ccn([C@@H]2O[C@H](CO)[C@@H](O)[C@@H]2O)c(=O)n1,inactive,
O=C(Cl)C(F)(F)C(F)(F)C(F)(F)C(=O)Cl,inactive,
CCn1nc(C)c2c1C(=O)NCC(c1ccc(O)cc1)=N2,,4.49 µM (active)

Structure (SMILES),outcome,AC50
c1ccc(C(O[C@@H]2CCCN(CCc3ccc4c(c3)OCO4)C2)c2ccccc2)cc1,,26.5 µM (active)
CCCCN1C(=O)[C@@H]([C@H](O)C2CCCCC2)NC(=O)C12CCN(Cc1ccc(Oc3ccc(C(=O)O)cc3)cc1)CC2,inactive,
CCOC(N)=O,inactive,
CCCCCCCC1CCC(=O)O1 (stereo not given),inactive,
C=CN1CCCC1=O,inactive,
O=C(O)[C@H](O)[C@@H](O)C(=O)O,inactive,
OCC(CO)(CO)CO,inactive,
CCCCC(CC)C(=O)OCCOCCOCCOC(=O)C(CC)CCCC (stereo not given),inactive,
OC(O)(C(F)C(O)(O)C(F)(F)F)C(F)(F)F,inactive,
COCc1nnc(-c2ccc[n+]([O-])c2)n1-c1c(Cl)c(Cl)cc2[nH]c(=O)c(=O)[nH]c12,inactive,
OC(Cn1cncn1)(Cn1cncn1)c1ccc(F)cc1F,inactive,
O=S1(=O)CCCO1,inactive,
OCc1c[nH]c2ccccc12,inactive,
Cc1nccn1-c1ccc(Sc2cccc(C3(C(N)=O)CCOCC3)c2)cc1,,6.58 µM (active)
O=C(O)c1cccc(C(=O)O)c1,inactive,
NCC(F)(F)C(F)(F)C(F)(F)C(F)(F)F,inactive,
CC1(C)C(=O)N(Cl)C(=O)N1Cl,inactive,
COc1cc2c(c(OC)c1OC)-c1ccc(OC)c(=O)cc1[C@@H](NC(C)=O)CC2,inactive,
C[C@]12C=CC(=O)C=C1CC[C@H]1[C@@H]3C[C@@H](O)[C@](O)(C(=O)CO)[C@@]3(C)C[C@H](O)[C@@]12F,,5.08 µM (active)
OCCC(F)(F)C(F)(F)C(F)(F)C(F)(F)F,inactive,
